# Screening data deposited in PubChem by National Center for Advancing Translational Sciences (NCATS).
# TDP1 cell noCPT: qHTS for Inhibitors of human tyrosyl-DNA phosphodiesterase 1 (TDP1): qHTS in cells in absence of CPT; DT40 Tdp1-/- hTDP1 cells, no CPT, ATP luminescence, 48 h; Potency, µM (top dose mostly 46.2 µM), without a hit: at the highest dose activity change, negative = growth inhibition, actives largely listed as inhibitors; 420,000 tested, 15% active; AID 686978, 2013; further: potency means the concentration at half of the fitted maximal effect; on the % scale 0 is the no-effect control and ±100 the full control effect; nearly all actives have a fitted effect of over 55% in size
#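 Luminescent ATP content (CellTiter-Glo) served as the growth readout. Knockout chicken DT40 cells expressing human TDP1 were exposed to compounds without camptothecin for a minimum 48 hr at 37 °C.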
# Chronic BCR inh: qHTS Assay to Find Inhibitors of Chronic Active B-Cell Receptor Signaling | ABC-DLBCL IkBa-CBG/CBR reporter, luminescence ratio, 4 h | Potency, µM (doses to about 46.1 µM), for the others: top-dose activity change, negative = inhibition, most hits filed as inhibitors | 340,000 tested, 0.05% active | AID 493014, 2011; active means well fitted inhibition curve with a large enough effect in the signal ratio, with a control signal flat, not every such curve was filed as active; inconclusive means small, poorly fitted or top-dose-only effect, or effect the other way, or a change in a side signal; the % refers to the signal ratio;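 further: potency means the concentration at half of the fitted maximal effect; plate controls were basal doxycycline-induced cells for no effect and cells given 10 µM MG132 for full effect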
#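 TMD8 ABC-DLBCL cells carrying doxycycline-inducible green luciferase fused to IkappaBalpha plus unfused red luciferase were exposed to compounds (up to 46 uM) for 4 hrs at 37C. Activity came from the overlap-corrected green/red luminescence ratio.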
# DT40 TDP1 CPT: qHTS for Inhibitors of human tyrosyl-DNA phosphodiesterase 1 (TDP1): qHTS in cells in presence of CPT | chicken DT40 Tdp1-/-;hTDP1 cells + 20 nM CPT, ATP luminescence, 48 h | Potency, µM (titrated, usually from 46.2 µM), without a hit: top-dose activity change, negative = growth inhibition, usual class: inhibitors | 420,000 tested, 12% active | AID 686979, 2013; further: potency means the concentration at half of the fitted maximal effect; on the % scale 0 is the no-effect control and ±100 the full control effect; nearly all actives have a fitted effect of over 55% in size
#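 Cell growth measured by CellTiter-Glo luminescence after a minimum 48 h, 37 C compound exposure with 20 nM CPT in Tdp1-knockout DT40 cells stably expressing hTDP1, seeded 400/well; qHTS titration format.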
# IL1B secr inh: qHTS for Inhibitors of Inflammasome Signaling: IL-1-beta AlphaLISA Primary Screen; THP-1 LPS/ATP IL-1B secretion, AlphaLISA, 16 h; stronger effect = lower value; activity change, % at 57.5 µM; 360,000 tested, 4.7% active; AID 743279, 2014; in the data active means activity change below about -50%; inconclusive means mostly about -30% to -49%; further: on the % scale 0 is the no-effect control and ±100 the full control effect
#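 Secreted IL-1B measured by AlphaLISA bead assay after 16 h compound exposure of THP-1 cells; compounds (final up to 57.5 uM) added 1 h before LPS (250 ng/mL) and ATP (1.25 mM) stimulation; lower signal means less secretion.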
# SW480 rereplic: A quantitative high throughput screen for small molecules that induce DNA re-replication in SW480 colon adenocarcinoma cells; SW480 DNA re-replication, Hoechst DNA content imaging, 48 h; Potency, µM (top dose mostly 46.1 µM), for inactives: at the top dose re-replication activation, usual class: activators; AID 624297, 2012; 340,000 tested, 1.8% active; further: potency means the concentration at half of the fitted maximal effect; % of control where 0% means no effect; nearly all actives have a fitted effect of over 55% in size
#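 Hoechst fluorescence of nuclei (405 nm excitation, 500-530 nm emission) measured by plate-scanning imager after 48 hr compound exposure at 37 C; re-replication scored as increased number of nuclei with elevated intensity.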
# MCF10A rereplic: A quantitative high throughput screen for small molecules that induce DNA re-replication in MCF 10a normal breast cells | Potency, µM (highest dose often 46.1 µM), for the others: at the highest dose activity, positive = re-replication, most hits filed as activators | 350,000 tested, 2.9% active | MCF 10A DNA re-replication, Hoechst nuclear intensity, 48 h | AID 624296, 2012; further: potency means the concentration at half of the fitted maximal effect; % of control where 0% means no effect; nearly all actives have a fitted effect of over 50% in size
# Starred values were filed as active, the others as inactive; ? = inconclusive; nt = no result given; [ ] = another dose, or the depositor's remark. An excerpt weighted towards active compounds, which were near 19% of everything screened. Unless noted, the call rests on the fitted dose curve; in most records, active means well fitted curve in the direction sought with a large enough effect; inconclusive means small, poorly fitted or top-dose-only effect, or another doubt; inactive means no such curve, though single readings can be large; an effect the other way counts as inactive or inconclusive.
SMILES,TDP1 cell noCPT,Chronic BCR inh,DT40 TDP1 CPT,IL1B secr inh,SW480 rereplic,MCF10A rereplic
COc1ccc(-c2coc3c(C(=O)NCc4ccc(C(F)(F)F)cc4)cccc23)c(C)c1,-94.1%,nt,?,-6.5,nt,nt
Nc1ncnc2c1ncn2[C@@H]1O[C@H](CNCc2ccccc2OCC(=O)N2CCCCC2)[C@@H](O)[C@H]1O,-10.1%,0.1%,-21.0%,2.0,13.2%,14.2%
CCOC(=O)c1cc2c(=O)n3ccccc3nc2n(Cc2ccco2)c1=NC(=O)c1ccccc1OCC,18.4µM*,14.0%,?,-2.9,-3.2%,0.0%
CC(=O)N1CCN(c2ccccc2NC(=O)c2cccc3c(Cl)cccc23)CC1,?,-0.8%,14.6µM*,-12.2,-0.4%,11.2%
COc1cccc(N2CCN(C(=O)c3cnn(-c4ccc(C)cc4C)c3C3CCN(C(=O)OC(C)(C)C)CC3)CC2)c1,20.6µM*,nt,?,nt,nt,nt
Cn1cc(-c2nc3cnc(N4CCNCC4)nc3n(Cc3ccc(F)cc3)c2=O)c2ccccc21,7.31µM*,nt,5.17µM*,nt,nt,nt
O=C(c1cccc(S(=O)(=O)N2CCc3ccccc32)c1)N1CCCC(C(F)(F)F)C1 (configuration not stated),20.6µM*,?,10.3µM*,16.1,-5.2%,?
CCOC(=O)N(C)c1c(CC)nc2c(OCc3ccccc3)cccn12,23.1µM*,nt,20.6µM*,14.8,nt,nt
COc1ccccc1CNC(=O)c1ccoc1C,-10.7%,-1.3%,4.6%,-16.3,-3.1%,-4.8%
O=C(Nc1ccncc1)c1cc(S(=O)(=O)N2CCOCC2)ccc1Cl,-23.8%,-27.9%,-10.5%,20.2,-20.5%,-2.8%
COc1ccccc1NCC(=O)N/N=C/c1cccnc1,-0.2%,?,-13.9%,0.0,-1.3%,-5.8%
O=C(NCC(c1cccnc1)N1CCN(Cc2ccccc2)CC1)C(=O)Nc1ccc(Cl)cc1 (configuration not stated),7.31µM*,nt,13µM*,nt,nt,nt
CC#CC[N+](C)(C)CCCCCCCC,9.2µM*,4.5%,11.6µM*,-2.4,-0.2%,3.7%
COc1ccc(C(=O)CCC(=O)Nc2cccnc2)cc1OC,-1.0%,1.5%,2.8%,31.3,-129.1%,-20.3%
COCCNC(=O)c1ccc(C)c(NC(=O)C2=C(C)OCCS2)c1,-2.8%,-0.6%,9.8%,5.9,-9.0%,2.7%
CCOc1cc(/C=N\NC(=O)Cc2ccccc2)ccc1OCC(=O)Nc1ccc(C)c(C)c1,20.6µM*,4.2%,13µM*,18.0,-1.0%,14.6µM*
O=C(Nc1ccc(Cl)cc1)N1CCN(c2ccccc2)CC1,?,-8.4%,?,-4.2,-13.3%,-8.9%
COc1cccc(-c2nn(-c3ccc(C)cc3)cc2C(=O)N2CCc3cc(OC)c(OC)cc3C2)c1,?,-3.5%,18.4µM*,-5.6,?,?
CN1\C(=C/C=C/C=C/C=[N+](C)C)C(C)(C)c2ccccc21,2.31µM*,13.2%,2.59µM*,-20.9,-91.5%,?
CCOC(=O)c1cc2c(=O)n3ccccc3nc2n(Cc2ccco2)c1=NC(=O)c1cccc(Br)c1,?,?,16.4µM*,nt,nt,nt
Cc1cccc(CN2CCCC(C(=O)Nc3ccccc3Oc3cccnc3)C2)c1 (configuration not stated),?,-0.1%,?,-55.6*,0.1%,6.2%
CCN1CCN(c2ccc(S(=O)(=O)N3CCCCC3)cc2NC(=O)c2cc3ccccc3o2)CC1,16.4µM*,-0.7%,?,-7.5,4.5%,9.7%
CCOC(=O)C(C)Oc1cccc2c(=O)n(CC(=O)NCCc3ccccc3)ccc12 (configuration not stated),18.2%,2.6%,-15.4%,-53.4*,2.9%,0.2%
CC(C)NC(=O)Nc1ccc2c(c1)C(=O)N([C@@H](C)CO)C[C@H](C)[C@H](CN(C)S(=O)(=O)c1ccccc1)OCCCC[C@H](C)O2,11.6µM*,nt,18.4µM*,-3.9,nt,nt
C[C@]12C=CC(=O)C=C1CC[C@@H]1[C@@H]2[C@@H](O)C[C@@]2(C)[C@H]1CC[C@]2(O)C(=O)COC(=O)CCC(=O)NCCc1ccc(O)cc1,-15.4%,?,-24.9%,-56.3*,-7.0%,-0.9%
SMILES,TDP1 cell noCPT,Chronic BCR inh,DT40 TDP1 CPT,IL1B secr inh,SW480 rereplic,MCF10A rereplic
CSc1nc(N)nc(SCC(=O)C(C)(C)C)c1C#N,23.1µM*,?,?,-14.2,0.6%,?
Cc1ccc2cc(CCNS(=O)(=O)c3ccc(F)cc3)c(=O)[nH]c2c1,18.4µM*,4.8%,20.6µM*,-2.7,-7.5%,-5.7%
COc1cc(C(=O)NC(=S)NNC(=O)c2cnccn2)cc(OC)c1OC,?,-0.2%,?,11.4,?,?
CCOC(=O)[C@H]1[C@H]2COc3ccc(C)cc3[C@@H]2N2C(=O)c3ccc(F)cc3NC(=O)[C@@]12C,-20.3%,?,-20.3%,-13.6,10.2%,2.8%
COc1ccc(NC(=O)CSc2n[nH]c(C(C)C)n2)c([N+](=O)[O-])c1,?,-0.3%,-17.8%,-66.9*,2.0%,1.0%
COc1ccc(-c2cnc(N)nc2-c2ccc(OC)cc2O)cc1,?,-8.6%,?,-72.7*,0.1%,15.3%
CC(=O)[C@@H]1CC[C@@H]2[C@@H]3C[C@H](C)C4=CC(=O)CC[C@@]4(C)[C@H]3[C@H](O)C[C@]21C,nt,nt,nt,nt,-4.9%[20.6 µM],-1.2%[20.6 µM]
O=C(Nc1ccc(C(=O)OCc2cc(=O)n3nc(C4CC4)sc3n2)cc1)c1cccc(F)c1,?,nt,0.1%,nt,nt,nt
C#CCN(C[C@@H]1[C@@H](OC(=O)NCc2ccccc2)[C@@H](OC(=O)NCc2ccccc2)CN(C(=O)OC(C)C)N1C(=O)OC(C)C)S(=O)(=O)c1ccc(C)cc1,11.6µM*,nt,20.6µM*,-57.6*,nt,nt
CCN(CC)c1ccc(/C=C(\C#N)C(N)=O)cc1,-3.1%,?,-5.3%,-10.6,1.0%,-0.2%
Cc1cc(C)c(C)c(S(=O)(=O)N2CCN(C(=O)CNC(=O)c3ccco3)CC2)c1C,-0.7%,2.5%,-18.4%,-11.9,-10.6%,6.3%
Nc1nsc2ccccc12,2.24µM*,?,3.26µM*,-99.2*,?,-30.3%
CC1(C(=O)NCc2ccccc2)CCC(=O)N1CCCn1ccnc1 (configuration not stated),-5.1%,nt,0.9%,-5.5,nt,nt
COCCNC(=O)c1cc2sc3ccccc3c2s1,-26.2%,?,2.8%,11.5,-4.9%,0.2%
CC1(C)COC(Cc2ccccc2)=N1,-0.8%,nt,1.2%,5.5,nt,nt
